RmlCD inh mix: RmlC/RmlD inhibition, mixture screen. RmlC/RmlD coupled enzyme inhibition, 384-well mixture HTS. inhibition, % at 5.5 µM. hit rate 0.39% among 110,000. AID 1532; in the data active = inhibition above about 30%, passing the limit was not always enough; inconclusive = no clear call, values can overlap the other calls
HIV RNase H inh-1: blocks HIV-1 RNase H cleavage of RNA/DNA duplex. P04585. RT-RNase H RNA/DNA duplex cleavage, fluorescence. inhibition, % at 10 µM. hit rate 1.9% among 65,000; in the data active = inhibition above about 50%
HIV RNase H inh-2: confirmation of HIV-1 reverse transcriptase RNase H inhibitors; hit rate 39% among 1,000; AID 651; inhibition, % at 10 µM; Recombinant RT RNase H, fluorescent RNA/DNA duplex cleavage; shares compounds with HIV RNase H inh-1; in the data active = inhibition above about 48%; inconclusive = no clear call, values can overlap the other calls
Numbers stand for hits; - = inactive; ? = inconclusive; . = no result shown. Only a selection was taken, and hits are over-represented in it overall.

SMILES | RmlCD inh mix | HIV RNase H inh-1 | HIV RNase H inh-2
CN(C)S(=O)(=O)c1ccc(S(=O)(=O)Nc2ccc3c(c2)oc2ccccc23)cc1 | - | - | .
Cc1c(C)c2cc(Cl)c(OCc3nn[nH]n3)cc2oc1=O | - | - | .
COc1ccc(OC)c(C2CC(=O)N3CN(c4ccc(C)c(Cl)c4)CSC3=C2C#N)c1 (stereo unspecified) | - | - | .
CC1CCN(c2cc(N)c(Cl)cc2[N+](=O)[O-])CC1 | - | . | .
CC(C)c1nc2sc3c(NCc4ccco4)ncnc3c2c2c1COC(C)(C)C2 | - | - | .
N/C(COc1ccccc1)=N\NC(=O)c1cccnc1Oc1ccccc1 | - | . | .
Cc1ccc(S(=O)(=O)CCc2nnc(N)s2)cc1 | - | . | .
O=C(NC(=O)c1ccc(Cl)cc1)Nc1cc(N2CCCCC2)ncn1 | . | 75 | 99
CCC1(C)Cc2c(sc3c2c(=O)n(C)c2nnc(SCc4ccc5c(c4)OCO5)n32)CO1 (stereo unspecified) | - | 58 | 75
Cc1csc(CCc2nc(C)cs2)n1 | - | - | .
CN(Cc1ccccc1)S(=O)(=O)c1ccc2[nH]cc(C(=O)NCC3CCCO3)c(=O)c2c1 (stereo unspecified) | . | - | .
CCC1CCc2c(sc(N)c2C(N)=O)C1 (stereo unspecified) | - | . | .
CC1CC(C)CN(CCCNC(=O)CNC(=O)Cn2ccc3ccccc3c2=O)C1 (stereo unspecified) | . | - | .
c1ccc2sc(SN3CCOCC3)nc2c1 | - | 79 | -
COC(=O)c1cc(C)nc(N)c1C#N | - | . | .
COc1ccc(CNC2=CC(=O)CC(C)(C)C2)cc1 | - | - | .
N#Cc1c(C(F)(F)F)cc(-c2ccc(Cl)cc2)[nH]c1=O | - | . | .
COC(=O)C1CCC(C)(C(=O)Nc2ccccc2)C1(C)C (stereo unspecified) | - | - | .
CCCCOc1ccc(C2C3CN(C(=O)OCC)CC=C3C(C#N)=C(N)C2(C#N)C#N)cc1OC (stereo unspecified) | - | 84 | -
COc1cc(C)nc(SCC(N)=O)n1 | - | 62 | -
Cc1ccc(-n2c(-c3cccnc3)n[nH]c2=S)c(C)c1 | - | . | .
O=C(Cc1ccccc1)NCc1nc2ccccc2[nH]1 | - | - | .
Cc1nn2c(-c3cccc(NC(=O)CSc4nc5ccccc5o4)c3)nnc2c2ccccc12 | - | 89 | 66
COC(=O)CSc1ncnc2c1sc1nc(-c3ccco3)c3c(c12)CC(C)(C)OC3 | . | 60 | -
COc1cc2c(cc1OC)CN(C(=O)c1ccccc1C(=O)O)CC2 | - | - | .
SMILES | RmlCD inh mix | HIV RNase H inh-1 | HIV RNase H inh-2
COC(=O)c1ccccc1NC(=O)c1cc(-c2ccc(C)cc2)on1 | - | . | .
c1ccc2c(c1)nc(N1CCOCC1)c1c3ccccc3[nH]c21 | - | - | .
CCCCn1c(SCc2ccc(Cl)cc2)nc2c1c(=O)[nH]c(=O)n2C | - | 54 | -
CCC1(C)Cc2c(C#N)c(N)sc(=S)c2CO1 (stereo unspecified) | - | - | .
Cc1cccc(OCC(=O)O/N=C(\N)Cc2ccc(Cl)cc2)c1 | - | . | .
COc1ccc2c(c1)[nH]c1c(=O)n(CCCN3CCOCC3)cnc12 | - | . | .
CC(C)Oc1ccc(NC(=O)c2ccncc2)cc1 | - | - | .
NC(=O)c1c(NC(=O)CN2C(=O)CCC2=O)sc2c1CCCCC2 | - | 85 | -
CCOC(=O)c1[nH]c(=O)[nH]c1COC(=O)c1cc2ccccc2o1 | - | - | .
O=C(O)c1ccc2c(c1)NC(=O)C(N1CCCC1)S2 (stereo unspecified) | - | 92 | 63
NC(=O)c1cc(-c2ccccc2)sc1NC(=O)Cc1ccc(S(=O)(=O)N2CCOCC2)s1 | - | 58 | 67
CC1C(=O)CCN(C(C)(C)C)C1C (stereo unspecified) | - | . | .
COc1ccc2cc3cc(C(=O)Nc4ccccc4N4CCN(C)CC4)oc3nc2c1 | - | - | .
COc1ccc(OC)c(NC(=O)Cn2cc(C#N)c3cc(Br)ccc32)c1 | - | - | .
O=C(CSc1ncnc2nc[nH]c12)N1CCOCC1 | - | - | .
Cc1ccc(NC(=O)CSc2nnc(-c3ccco3)c(-c3ccco3)n2)cc1 | - | 97 | -
Nc1nnc(CSCc2ccc(F)cc2)s1 | - | 74 | 62
COc1ccc(C(C(=O)NC2CCCCC2)N(C(=O)c2sc(C)nc2C)c2ccc(C(C)=O)cc2)cc1 (stereo unspecified) | - | . | .
c1ccc(-c2ccc(-c3ccccn3)nn2)nc1 | . | 83 | 77
CC(C)Oc1ccc(C2/C(=C(/O)c3ccc(F)cc3)C(=O)C(=O)N2CCCN(C)C)cc1 (stereo unspecified) | . | - | .
Cn1c(C(=O)N2CCN(c3ccc(Cl)cc3)CC2)cc2c(=O)n(C)c3ccccc3c21 | . | - | .
CCOC(=O)c1c(C)n(C)c2ccc(OC(=O)c3ccco3)cc12 | - | . | .
Cc1ccc(-n2nc(C)c3c2NC(=O)CSC3c2ccc3c(c2)OCO3)cc1 (stereo unspecified) | - | 60 | 64
COc1ccc(C2SCC(=O)Nc3c2c(C)nn3-c2ccccc2)cc1 (stereo unspecified) | - | . | .
COc1ccc(OC)c(NC(=O)Nc2cccc3ccccc23)c1 | - | . | .
SMILES | RmlCD inh mix | HIV RNase H inh-1 | HIV RNase H inh-2
COc1ccc(N2CCN(Cc3cc(=O)oc4cc(-c5ccccc5)c(O)cc34)CC2)cc1 | - | 92 | 69
Cn1c(=O)[nH]c(=O)c2c1nc(N1CCN(c3cccc(Cl)c3)CC1)n2CCCc1ccccc1 | - | 56 | -
Cc1cc(=O)[nH]c2c(C)c(Cl)ccc12 | - | - | .
CCOC(=O)Nc1ccc2c(CN3C(=O)NC(CC)(CC)C3=O)cc(=O)oc2c1 | - | . | .
COc1ccc2cc3cc(C(=O)NCc4ccccn4)oc3nc2c1 | . | - | .
Cc1cc2cc(CN(Cc3ccc4c(c3)OCO4)C(=O)c3ccco3)c(=O)[nH]c2cc1C | - | - | .
CCC(CO)NC(=O)c1cccc(S(=O)(=O)N2c3ccccc3CC2C)c1 (stereo unspecified) | - | - | .
O=C(c1ccc(=O)oc1)N1CCOCC1 | . | - | .
CCCCC(=O)Nc1cc(OC)c(NC(=O)C2CCCCC2)cc1OC | - | . | .
COc1ccc(C(=O)COc2nc(C)cc(C)c2C#N)cc1 | - | . | .
CCOc1ccc(C2/C(=C(/O)c3ccc(Cl)cc3)C(=O)C(=O)N2CCCN(C)C)cc1OC (stereo unspecified) | . | - | .
CC1(c2nnc(-c3ccc(F)cc3)o2)CC(c2ccncc2)=NO1 (stereo unspecified) | - | . | .
CCCC(=O)Nc1cc(OC)c(NC(=O)NC2CCCCC2)cc1OC | - | 53 | -
CC(C)N(C(=O)COC(=O)c1cc(Cl)cc(Cl)c1N)C(C)C | - | . | .
Cc1cc(C)nc(/N=c2/ssnc2Cl)c1 | - | 84 | -
CCOC(=O)C(C(C)=O)c1c(Br)c(O)c(O)c2c(C(=O)c3ccc(C)cc3)coc12 (stereo unspecified) | - | 95 | 63
Cc1c(=O)n(OCc2ccccc2F)c2ccccc2[n+]1[O-] | - | - | .
Cc1ccc(NC(=O)c2cc(NC(=O)c3ccco3)ccc2N2CCCCC2)cc1 | - | 58 | -
CC(=O)Oc1ccc(N2C(=O)C3C(C2=O)C2(C)C=CC3(C)O2)cc1 (stereo unspecified) | - | 56 | -
CSc1nnc2c(n1)OC=Nc1ccccc1-2 | - | - | .
O=C(c1coc(=O)c(Br)c1)N1CCOCC1 | - | 61 | -
C/C(=C\C(=O)Nc1nccs1)c1ccccc1 | - | - | .
COc1cc2c(cc1OC)CN(C(=O)CC1CC3CCC1C3)CC2 (stereo unspecified) | - | - | .
CC(C)CCn1c(SCCc2ccccc2)nc2c1c(=O)[nH]c(=O)n2C | - | 74 | -
O=C(COC(=O)C1c2ccccc2Oc2ccccc21)NC1CCS(=O)(=O)C1 (stereo unspecified) | - | - | .
